# Shown are actives, neighbours in structure and some others; about 11% of the full set was active somewhere.
# AMA1-RON2 inh: inhibitors of Plasmodium falciparum AMA1-RON2 interaction | AlphaScreen AMA1-biotinylated RON2 peptide binding | Potency, µM (series often up to 58.2 µM), for inactives: top-dose activity change, negative = inhibition, usual class: inhibitors | actives 0.2% (n = 360,000);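 note: 0% = vehicle wells and -100% = peptide control; nearly all actives have a fitted effect of over 45% in size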
#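 AMA1 (3D7) with his tag at 25 nM final met compounds first, then biotinylated RON2 peptide at 25 nM; detection used donor plus acceptor beads, 10 µg/mL apiece, read by AlphaScreen after 30 min at room temperature.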
# Pf growth 48h: P. falciparum growth inhibition at 48 hours (one generation) | P. falciparum luciferase growth in erythrocytes, 48 h | Potency, µM (titrated, usually from 28.7 µM), inactives show top-dose activity change, negative = inhibition, usual class: inhibitors | actives 5.9% (n = 310,000) | AID 504832
#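 Luciferase-expressing P. falciparum in infected erythrocytes (2% hematocrit, 0.1% parasitemia final) in RPMI 1640/0.5% Albumax were exposed to compound for 48 hours at 37 C, 5% CO2; growth read as luminescence.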
# AmpC detergent: blocks E. coli AmpC beta-lactamase in detergent assay. P00811. AmpC hydrolysis of nitrocefin, absorbance 480 nm, 0.01% Triton. Potency, µM (top dose mostly 114 µM), inactives show at the highest dose activity change, negative = inhibition, hits mostly inhibitors. actives 0.041% (n = 370,000). AID 485294;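 note: 0% = no-compound wells and -100% = no-enzyme wells; nearly all actives have a fitted effect of over 25% in size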
# Target sequence (P00811 whole entry, looked up): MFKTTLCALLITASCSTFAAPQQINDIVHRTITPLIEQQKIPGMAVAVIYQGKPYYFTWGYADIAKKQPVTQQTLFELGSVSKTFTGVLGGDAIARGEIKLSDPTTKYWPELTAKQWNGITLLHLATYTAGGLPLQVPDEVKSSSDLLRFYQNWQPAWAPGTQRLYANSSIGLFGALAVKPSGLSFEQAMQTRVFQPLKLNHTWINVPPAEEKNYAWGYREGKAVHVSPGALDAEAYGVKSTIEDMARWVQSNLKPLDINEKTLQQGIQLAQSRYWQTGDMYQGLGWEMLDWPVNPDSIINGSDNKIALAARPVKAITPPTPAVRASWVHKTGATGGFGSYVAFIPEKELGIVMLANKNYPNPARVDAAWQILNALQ
#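 AmpC (5.3 nM in the dispensed reagent) in 20 mM phosphate pH 7.0 with 0.01% (detergent screen) or 0.0001% Triton X-100 was preincubated with compounds for 15 min at room temperature. Nitrocefin was then added from an 800 uM solution, and hydrolysis was followed at 480 nm.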
# Pf growth 96h: inhibits malaria parasite growth, 96 h; P. falciparum luciferase reporter growth, 96 h; Potency, µM (series often up to 28.7 µM), for the others: top-dose activity change, negative = inhibition, hits mostly inhibitors; actives 6.9% (n = 320,000); AID 504834
#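 Delayed-death screen, second-generation endpoint: infected erythrocytes, 2% hematocrit, 0.05% parasitemia final; 96 hours at 37 C, 5% CO2; luciferase detection reagent; luminescence decrease equals reduced growth.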
# HCV inhibitor: HCV inhibition; Huh7.5.1 HCVcc-Cre infection, luciferase reporter, 44 h; Potency, µM (series often up to 41.8 µM), for inactives: at the top dose activity change, negative = inhibition, usual class: inhibitors; actives 3.4% (n = 340,000); AID 651820
#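 1,000 cells/well; 4 h culture; + compound; + HCVcc-Cre (~0.5 moi); 44 h; luciferase substrate, RT 15 min; read 15 sec.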
# AmpC inh no detg: inhibitors of E. coli AmpC beta-lactamase without detergent; AmpC nitrocefin hydrolysis, absorbance 480 nm, 0.0001% Triton; Potency, µM (series often up to 57.1 µM), for the others: at the top dose activity change, negative = inhibition, usual class: inhibitors; actives 0.52% (n = 330,000); AID 485341;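 note: plate controls were no compound for no effect and no enzyme for full effect; nearly all actives have a fitted effect of over 20% in size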
#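 20 mM phosphate pH 7.0 + 0.01% (detergent screen) or 0.0001% Triton X-100; 5.3 nM AmpC reagent; cpd preinc 15 min RT; nitrocefin (800 uM stock) to start; A480 q20 s × 4 min; Activity was normalised to no-enzyme and no-compound control wells.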
# An asterisk follows results filed as active; ? = inconclusive; . = no result given; [ ] = remark or other dose. Calls come from the whole dose curve; as a rule, active = well fitted curve in the direction sought with a large enough effect; inconclusive = small, poorly fitted or top-dose-only effect, or another doubt; inactive = no such curve, though single readings can be large; an effect the other way counts as inactive or inconclusive. Unless noted, % is set by controls: 0 for no effect and ±100 for the full control effect; potency is the fitted concentration of half-maximal effect.
SMILES,AMA1-RON2 inh,Pf growth 48h,AmpC detergent,Pf growth 96h,HCV inhibitor,AmpC inh no detg
Cc1occc1C(=O)N/N=C/c1ccc(OCc2ccccc2)cc1,-2%,?,-4%,10µM*,?,-40%
CCOC(=O)c1oc2ccc(S(=O)(=O)N3CCC(C)CC3)cc2c1C,-1%,?,?,?,2%,-17%
FC(F)(F)c1cc(-c2ccc(Cl)cc2)nc(NCc2cccnc2)n1,23%,3.7µM*,-1%,.,11µM*,4%
CC(C(=O)Nc1ccccc1-c1ccccc1)N1CCN(S(=O)(=O)c2ccccc2)CC1 (stereo unspecified),-8%,6.6µM*,-7%,9.3µM*,?,-1%
Cc1nc(Nc2ccc(O)cc2)c2c3c(sc2n1)CCCC3,?,15µM*,-14%,?,?,-2%
Cc1c(Cl)cccc1NC(=O)Cn1c(=O)cc(C)c2c(C)nn(-c3cccc(F)c3)c21,.,.,0%,.,.,.
Cc1ccc(S(=O)(=O)N2CCC(=O)N(C(COCc3ccc(Cl)cc3)Cc3ccccc3)CC2)cc1 (stereo unspecified),-6%,12µM*,-2%,10µM*,?,18%
Cc1ccccc1-n1c(C)nnc1SCc1cc(=O)oc2ccc3ccccc3c12,-4%,10%,?,15µM*,?,-9%
COc1ccc(OC)c(NC(=O)CSC2=Nc3ccccc3C3=NC(CCC(=O)NCc4ccco4)C(=O)N23)c1 (stereo unspecified),.,.,5%,.,.,.
COc1ccc(NC(=O)c2cc3nc(-c4ccc(C)c(C)c4)cc(C(F)(F)F)n3n2)cc1,.,.,12%,.,.,.
O=C(ONC1=NCCCCC1)c1c(F)cccc1F,-6%,13µM*,-5%,-50%,?,-10%
COc1ccc(CNC(=O)CCS(=O)(=O)c2ccc3c(c2)NC(=O)CS3)cc1,1%,18%,-9%,15µM*,13%,-37%
Cc1ccc(-n2nc(C)c3c(C(F)(F)F)cc(-c4cccnc4)nc32)cc1C,.,.,1%,.,.,.
CNC(=S)NNC(=O)CSCc1c(Cl)cccc1Cl,41%,38%,1%,104%,-5%,-25%
N=c1c(C(=O)NCCN2CCOCC2)cc2c(=O)n3ccccc3nc2n1CCc1ccccc1,34%,3.3µM*,-1%,3.3µM*,?,-4%
CC1CCN(C(=O)c2ccc(NC(=O)c3nsc4ccccc34)cc2)CC1,.,.,-2%,.,.,.
CCCCCCCNC(=O)C1(CC2CC(c3ccc(Cl)cc3)=NO2)CCN(C(=O)OC(C)(C)C)CC1 (stereo unspecified),0%,?,-11%,5.2µM*,11%,-16%
Cc1c(Cl)cccc1NC(=O)CSc1ncc2c(n1)-c1ccccc1N(C)S2(=O)=O,.,.,0%,.,.,.
CCN(CC)CCCNC(=O)c1cn(CC)c2ccc(S(=O)(=O)N3CCc4ccccc4C3)cc2c1=O,-4%,-16%,4%,?,?,38%
CCCC(NC(=O)C(C)N1CCN(S(=O)(=O)c2ccccc2)CC1)c1ccccc1 (stereo unspecified),7%[11.6 µM],-23%,-14%,10µM*,?,97%
CCOC(=O)c1c(NC(=O)c2ccccc2Cl)sc2c1CCCC2,.,.,-3%,.,.,.
Cc1cc(C)cc(N(CCC#N)C(=O)COC(=O)c2ccc(OCc3c(C)noc3C)cc2)c1,2%,?,?,10µM*,?,?
CCc1ccc(N2C(=O)CC(c3cc(OC)ccc3OC)C3=C2COC3=O)cc1 (stereo unspecified),.,.,-3%,.,.,.
CC[C@@]12C(=O)N(c3cccc(C)c3)C(=O)N1[C@H](c1ccc(Br)cc1)[C@@H]1C(=O)N(C(C)(C)C)C(=O)[C@@H]12,5%,3.3µM*,-5%,2.3µM*,-18%,166%
CC1CCN(CCCNC(=O)c2cc3c(=O)n(C)c4ccccc4c3n2C)CC1,-3%,.,?,7.4µM*,?,13%
SMILES,AMA1-RON2 inh,Pf growth 48h,AmpC detergent,Pf growth 96h,HCV inhibitor,AmpC inh no detg
Cc1ccc(CN2CCCn3nc(C(=O)NCCc4ccc(Cl)cc4)cc3C2=O)cc1,.,.,25%,.,.,.
OC(c1cc(C(F)(F)F)nc2c(C(F)(F)F)cccc12)C1CCCCN1 (stereo unspecified),0%,0.0093µM*,0%,0.0037µM*,?,30%
CCC(=O)N1c2ccccc2CC1C(=O)NCCc1ccc(OC)c(OC)c1 (stereo unspecified),.,.,-8%,.,.,.
CCNc1nc(NCC)n2c(SC(C(=O)Nc3cc(C)ccc3C)c3ccccc3)nnc2n1 (stereo unspecified),-18%,?,-3%,12µM*,?,-9%
CCCC(=O)Nc1ccc(C(=O)N/N=C/c2ccc([N+](=O)[O-])o2)cc1,10%,-92%,4%,1.7µM*,?,-18%
CCOc1ccccc1N(C(=O)c1snc(C(N)=O)c1N)C(C(=O)NC1CCCC1)c1cccs1 (stereo unspecified),-9%,9.3µM*,-11%,?,?,15%
Nc1nonc1-n1nnc(C(=O)N/N=C/c2c(F)cccc2Cl)c1-c1ccc2c(c1)OCO2,12%,13µM*,-2%,6.6µM*,22%,-49%
CCc1sc(Nc2cccc(C)c2C)nc1-c1cc2cccc(OC)c2oc1=O,.,.,10%,.,.,.
COc1ccc(CNC(=S)Nc2ccccc2)cc1,10%,?,4%,13µM*,-17%,-12%
O=C(CCN1CCN(c2ccc(Cl)cc2)CC1)Nc1ccccc1F,-10%,59%,?,2.9µM*,-2%,105%
CN(C)S(=O)(=O)c1ccc2[nH]cc(/C=C/c3nc4ccccc4c(=O)n3-c3ccccc3)c2c1,0%,9.3µM*,-11%,?,?,-10%
Cc1ccc(NS(=O)(=O)c2ccc(-c3ccc(=O)[nH]n3)o2)cc1Cl,-5%,3%,1%,9.3µM*,16%,-31%
COc1cccc(N/C(=N/C(=S)Nc2ccc(C)cc2C)Nc2nc(C)cc(C)n2)c1,32%,4.1µM*,-7%,3.3µM*,?,-35%
O=C(c1ccc2c(c1)CCN2S(=O)(=O)c1ccc(Cl)cc1)N1CCN(c2ccccc2F)CC1,.,.,1%,.,.,.
COc1cccc(C2=NOC(C(=O)NCc3ccco3)C2)c1 (stereo unspecified),-23%,-6%,-9%,?,19%,-25%

# Compound activity: PubChem, National Center for Advancing Translational Sciences (NCATS)
